Assay [1] is described as follows: qHTS assay to identify small molecule antagonists of the estrogen receptor beta (ER-beta) signaling pathway - cell viability counter screen (AID 1259382). Also: nearly all actives have a fitted effect of over 55% in size. Also: potency is read from the fitted curve at half-maximal effect. The method in brief: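 Cytotoxicity was measured in the same wells by CellTiter-Glo luminescence after 30 min at room temperature. Cells were ER-beta-bla HEK293T in charcoal-stripped serum, given compound together with 1 nM E2 and incubated 16 h at 37C.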

Assay [2] concerns the target Estrogen receptor (Homo sapiens) (UniProt P03372). Kind of assay: qHTS assay to identify small molecule agonists of the estrogen receptor alpha (ER-alpha) signaling pathway in the presence of an antagonist (AID 1259383; calls by dose curve; also: top concentration of the series differs between compounds; nearly all actives have a fitted effect of over 15% in size). The method in brief:
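Agonist-mode confirmation run in the presence of 10.0nM (final) ICI-182,780 antagonist. The reporter was ERE-driven luciferase in VM7Luc4E2 cells, grown in charcoal-stripped serum. Cells were exposed to 15-concentration compound series for 22hr, then ONE-Glo luminescence was read.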

The nature of assay [3]: qHTS assay to identify small molecule agonists of the estrogen receptor alpha (ER-alpha) signaling pathway in the presence of an antagonist - cell viability counter screen (AID 1259386). Also: series mostly up to about 92 µM; nearly all actives have a fitted effect of over 30% in size. The essentials: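 Compounds tested at 15 concentrations for 22 h at 37C alongside 10.0nM (final) ICI-182,780 antagonist, in VM7Luc4E2 cells grown in phenol red-free, charcoal-stripped medium. Viability read by CellTiter-Fluor fluorescence after 1 h reagent incubation.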

Assay [4] has as its target Progesterone receptor (Homo sapiens) (UniProt P06401). Kind of assay: qHTS assay to identify small molecule agonists of the progesterone receptor (PR) signaling pathway (AID 1346784; calls by dose curve; also: nearly all actives have a fitted effect of over 30% in size). The method in brief:
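Cells (PR-UAS-bla HEK 293T, GripTite) were plated in assay medium containing 2% charcoal-stripped FBS and incubated 6 hr. Test compounds in DMSO were added for 16 hr at 37C. FRET substrate was then loaded for 2 hr at room temperature before fluorescence reading.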

Assay [5] has the same target. As to the kind of experiment: qHTS assay to identify small molecule antagonists of the progesterone receptor (PR) signaling pathway (AID 1346795; active = well fitted inhibition curve with a large enough effect in the signal ratio in the repeat runs, not every such curve was filed as active; the % refers to the signal ratio; also: potency is read from the fitted curve at half-maximal effect). The method in brief:
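Antagonist mode: compounds tested against 1 nM (final) promegestone stimulation in HEK293T cells expressing PR-UAS-bla reporter, 16 hr at 37C, 5% CO2; beta-lactamase activity detected via B/G FRET substrate after 2 hr at room temperature.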

The nature of assay [6]: qHTS assay to identify small molecule antagonists of the progesterone receptor (PR) signaling pathway - cell viability counter screen (AID 1346798). Also: nearly all actives have a fitted effect of over 50% in size. Also: potency is read from the fitted curve at half-maximal effect. The essentials:
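Counter screen for cytotoxicity: viability of PR-UAS-bla HEK293T cells was measured with CellTiter-Glo luminescence following 16 hr compound exposure in the presence of R5020.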

Assay [7] is described as follows: qHTS assay to identify small molecule agonists of the progesterone receptor (PR) signaling pathway - cell viability counter screen (AID 1346799; calls by dose curve; also: nearly all actives have a fitted effect of over 45% in size; also: potency is read from the fitted curve at half-maximal effect). The method in brief: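 Cells (PR-UAS-bla HEK293T) are plated at 3,000/well in 2% charcoal-stripped FBS medium, rested 6 hr, dosed and incubated 16 hr at 37C. CellTiter-Glo is then added and luminescence measured after 30 min at room temperature.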

A short description of assay [8]: qHTS assay to identify small molecule antagonists of the TGF-beta/Smad signaling pathway - cell viability counter screen (AID 1346824). Also: nearly all actives have a fitted effect of over 50% in size. Also: potency is read from the fitted curve at half-maximal effect. The essentials: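 SBE-bla HEK 293T cells, incubated overnight, then compound plus 0.25 ng/mL TGF-beta1 (stock added) for 5 hr at 37 C. Viability was read in the same wells by CellTiter-Glo luminescence after 30 min at room temperature.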

The nature of assay [9]: qHTS assay to identify small molecule agonists of the TGF-beta/Smad signaling pathway - cell viability counter screen (AID 1346829). Also: top concentration of the series differs between compounds; nearly all actives have a fitted effect of over 45% in size. The essentials:
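Same-well cytotoxicity: CellTiter-Glo added after the 2 hr room-temperature beta-lactamase substrate step, luminescence measured 30 min later; cells had 5 hr of compound at 37 C.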

A short description of assay [10]: qHTS assay to identify small molecule agonists of the TGF-beta/Smad signaling pathway (AID 1346859; active = well fitted activation curve with a large enough effect in the signal ratio in the repeat runs, not every such curve was filed as active; the % refers to the signal ratio; also: series mostly up to about 77 µM). The essentials:
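Reporter line: HEK 293T with stably integrated SBE-controlled beta-lactamase. Compound exposure lasts 5 hr at 37 C and 5% CO2; substrate loading follows for 2 hr at room temperature, with emission read at 460 and 530 nm.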

Assay [11] can be described thus: Human pregnane X receptor (PXR) small molecule agonists, qHTS cell viability counter screen (AID 1346977). Also: nearly all actives have a fitted effect of over 50% in size. Also: potency is read from the fitted curve at half-maximal effect. The method in brief: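 Cytotoxicity counter screen run in the same wells as the PXR luciferase assay, using PXR-Luc HepG2 cells in charcoal-stripped serum medium. Viability: CellTiter-Fluor fluorescence after 24hr compound treatment.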
Assay [12] is described as follows: Caspase-3/7 induction in HepG2 cells by small molecules, qHTS assay (AID 1346978). Also: nearly all actives have a fitted effect of over 15% in size. The essentials:
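Wild-type HepG2 cells, 2,000/well, settled 5 hr at 37 C and 5% CO2, then compound-treated for 17 hr; caspase-3/7 activity read by luminescent Caspase-Glo 3/7 after 30 min at room temperature.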

The nature of assay [13]: Caspase-3/7 induction in CHO-K1 cells by small molecules, qHTS assay (AID 1346980). Also: nearly all actives have a fitted effect of over 15% in size. The essentials: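 Wild-type CHO-K1 cells exposed to compounds for 17hr at 37 C, 5% CO2. Caspase-3/7 activity then measured by Caspase-Glo 3/7 luminescence after 30min at room temperature.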
Assay [14] in a line: Caspase-3/7 induction in HepG2 cells by small molecules, qHTS cell viability counter screen (AID 1346981). Also: nearly all actives have a fitted effect of over 30% in size. Also: potency is read from the fitted curve at half-maximal effect. The method in brief:
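CellTiter-Fluor fluorescence measured viability in the same wells used for Caspase-Glo 3/7. HepG2 (wild type) at 2,000 cells/well were pre-incubated 5 hr, dosed, and given reagent at 16 hr, with 1 hr further at 37C.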

Assay [15] in a line: qHTS assay to identify small molecule agonists or antagonists of the thyroid stimulating hormone receptor (TSHR) signaling pathway - wild type cell line counter screen (AID 1259384; calls by dose curve). The method in brief:
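Wild-type Hek293 cells, 800/well, 18 h at 37C, then compound with Ro20-1724 for 30 min RT. cAMP by HTRF (cAMP-d2/anti-cAMP cryptate), 1 h RT, fluorescence read. 15 concentrations, triplicates.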

In assay [16] the target is Thyrotropin receptor (Homo sapiens) (UniProt P16473). As to the kind of experiment: qHTS assay to identify small molecule antagonists of the thyroid stimulating hormone receptor (TSHR) signaling pathway (AID 1259385; calls by dose curve; also: nearly all actives have a fitted effect of over 20% in size; also: potency is read from the fitted curve at half-maximal effect). The essentials:
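TSHR-HEK293 cells (800/well) plated 18 h, then compounds with Ro20-1724 and TSH at 1.5 ng/mL final, 30 min at room temperature. cAMP quantified by HTRF (cAMP-d2/anti-cAMP-cryptate, 1 h); 15 concentrations in triplicate.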

In assay [17] the target is Thyrotropin-releasing hormone receptor (Homo sapiens) (UniProt P34981). As to the kind of experiment: qHTS assay to identify small molecule agonists of the thyrotropin-releasing hormone receptor (TRHR) signaling pathway (AID 1346891; calls by dose curve;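 also: HEK293 cells expressing TRHR with calcium dye readout; series mostly up to about 58 µM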). The essentials: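 Cells: TRHR-Hek293, seeded and incubated 18 h. Dye loading: 2 h at 37 °C. Compound added from DMSO stock by pin tool. Read-out: kinetic calcium fluorescence over 3 min.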

Assay [18] can be described thus: Caspase-3/7 induction in CHO-K1 cells by small molecules, qHTS cell viability counter screen (AID 1346979). Also: nearly all actives have a fitted effect of over 35% in size. Also: potency is read from the fitted curve at half-maximal effect. The essentials:
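Cytotoxicity counter screen run in parallel with the caspase-3/7 assay: CHO-K1 cells, 16hr compound treatment at 37C, then CellTiter-Fluor for 1hr before fluorescence reading.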

The target of assay [19] is Nuclear receptor subfamily 1 group I member 2 (Homo sapiens) (UniProt O75469). Kind of assay: Human pregnane X receptor (PXR) small molecule agonists, qHTS assay (AID 1346982). Also: nearly all actives have a fitted effect of over 35% in size. The method in brief: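 Agonist mode: luminescence from ONE-Glo after 24 h compound exposure at 37C in HepG2 cells carrying hPXR-responsive CYP3A4 luciferase, plated in charcoal-stripped serum medium 5 h beforehand.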

Assay [20] concerns the target Thyrotropin-releasing hormone receptor (Homo sapiens) (UniProt P34981). Kind of assay: qHTS assay to identify small molecule antagonists of the thyrotropin-releasing hormone receptor (TRHR) signaling pathway (AID 1346877; active = well fitted inhibition curve with a large enough effect in the repeat runs, not every such curve was filed as active; also: series mostly up to about 51 µM). The method in brief:
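Antagonist mode: after a 5 min room-temperature compound exposure, cells were stimulated with 1 nM (final) TRH. Dye-loaded TRHR-HEK293 cells were used, and calcium-dependent fluorescence was followed for 3 min, with 15-point titrations run in triplicate.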

This passage reports Potency and outcome results from PubChem BioAssay (Tox21).

Molecules are shown by their SMILES. Inconclusive results are not listed. Activity calls are given as the source filed them. Unless noted, calls follow the shape of the dose curve; as a rule, active = well fitted curve in the direction sought with a large enough effect in the repeat runs; inconclusive = weak or mixed curves; inactive = no such curve, though single readings can be large; an effect the other way counts as inactive or inconclusive.

Estrogen receptor (Homo sapiens), sequence (P03372 whole entry, looked up): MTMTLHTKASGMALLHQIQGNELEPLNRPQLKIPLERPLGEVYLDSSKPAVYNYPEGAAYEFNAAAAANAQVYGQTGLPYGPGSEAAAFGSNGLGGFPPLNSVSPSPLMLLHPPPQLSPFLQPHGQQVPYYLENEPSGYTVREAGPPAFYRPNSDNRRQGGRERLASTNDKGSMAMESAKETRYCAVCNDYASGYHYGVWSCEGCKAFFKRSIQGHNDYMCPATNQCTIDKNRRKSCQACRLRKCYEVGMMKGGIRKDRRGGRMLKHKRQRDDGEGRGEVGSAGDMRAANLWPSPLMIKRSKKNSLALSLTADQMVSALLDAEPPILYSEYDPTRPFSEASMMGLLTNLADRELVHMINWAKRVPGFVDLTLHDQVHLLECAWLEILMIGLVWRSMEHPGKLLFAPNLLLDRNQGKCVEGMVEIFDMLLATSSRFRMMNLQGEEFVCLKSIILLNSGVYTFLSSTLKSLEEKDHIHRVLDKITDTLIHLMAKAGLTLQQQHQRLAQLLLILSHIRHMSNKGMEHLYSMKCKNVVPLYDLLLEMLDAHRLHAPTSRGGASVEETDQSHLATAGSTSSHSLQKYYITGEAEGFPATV
Thyrotropin-releasing hormone receptor (Homo sapiens), sequence (P34981 whole entry, looked up): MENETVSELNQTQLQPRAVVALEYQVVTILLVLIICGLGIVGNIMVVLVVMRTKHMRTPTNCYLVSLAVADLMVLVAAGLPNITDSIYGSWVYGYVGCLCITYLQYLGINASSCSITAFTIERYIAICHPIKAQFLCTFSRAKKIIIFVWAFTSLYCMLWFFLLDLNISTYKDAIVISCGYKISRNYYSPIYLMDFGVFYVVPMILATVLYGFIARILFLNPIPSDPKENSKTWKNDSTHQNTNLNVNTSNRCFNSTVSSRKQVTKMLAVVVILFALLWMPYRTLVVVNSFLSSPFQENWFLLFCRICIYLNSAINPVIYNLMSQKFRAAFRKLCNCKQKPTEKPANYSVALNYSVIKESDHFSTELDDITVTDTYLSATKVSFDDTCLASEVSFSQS
Nuclear receptor subfamily 1 group I member 2 (Homo sapiens), sequence (O75469 whole entry, looked up): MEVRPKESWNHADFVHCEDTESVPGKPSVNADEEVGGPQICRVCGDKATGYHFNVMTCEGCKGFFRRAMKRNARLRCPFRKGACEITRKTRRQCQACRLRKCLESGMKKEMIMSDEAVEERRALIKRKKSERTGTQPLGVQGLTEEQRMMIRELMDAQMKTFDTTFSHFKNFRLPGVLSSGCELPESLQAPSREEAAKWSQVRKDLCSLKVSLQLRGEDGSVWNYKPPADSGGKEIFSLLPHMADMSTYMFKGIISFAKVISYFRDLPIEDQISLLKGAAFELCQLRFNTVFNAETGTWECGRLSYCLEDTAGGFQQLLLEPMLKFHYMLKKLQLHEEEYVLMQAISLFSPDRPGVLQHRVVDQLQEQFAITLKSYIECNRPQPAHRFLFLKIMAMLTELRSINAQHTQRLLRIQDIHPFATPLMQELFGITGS
Progesterone receptor (Homo sapiens), sequence (P06401 whole entry, looked up): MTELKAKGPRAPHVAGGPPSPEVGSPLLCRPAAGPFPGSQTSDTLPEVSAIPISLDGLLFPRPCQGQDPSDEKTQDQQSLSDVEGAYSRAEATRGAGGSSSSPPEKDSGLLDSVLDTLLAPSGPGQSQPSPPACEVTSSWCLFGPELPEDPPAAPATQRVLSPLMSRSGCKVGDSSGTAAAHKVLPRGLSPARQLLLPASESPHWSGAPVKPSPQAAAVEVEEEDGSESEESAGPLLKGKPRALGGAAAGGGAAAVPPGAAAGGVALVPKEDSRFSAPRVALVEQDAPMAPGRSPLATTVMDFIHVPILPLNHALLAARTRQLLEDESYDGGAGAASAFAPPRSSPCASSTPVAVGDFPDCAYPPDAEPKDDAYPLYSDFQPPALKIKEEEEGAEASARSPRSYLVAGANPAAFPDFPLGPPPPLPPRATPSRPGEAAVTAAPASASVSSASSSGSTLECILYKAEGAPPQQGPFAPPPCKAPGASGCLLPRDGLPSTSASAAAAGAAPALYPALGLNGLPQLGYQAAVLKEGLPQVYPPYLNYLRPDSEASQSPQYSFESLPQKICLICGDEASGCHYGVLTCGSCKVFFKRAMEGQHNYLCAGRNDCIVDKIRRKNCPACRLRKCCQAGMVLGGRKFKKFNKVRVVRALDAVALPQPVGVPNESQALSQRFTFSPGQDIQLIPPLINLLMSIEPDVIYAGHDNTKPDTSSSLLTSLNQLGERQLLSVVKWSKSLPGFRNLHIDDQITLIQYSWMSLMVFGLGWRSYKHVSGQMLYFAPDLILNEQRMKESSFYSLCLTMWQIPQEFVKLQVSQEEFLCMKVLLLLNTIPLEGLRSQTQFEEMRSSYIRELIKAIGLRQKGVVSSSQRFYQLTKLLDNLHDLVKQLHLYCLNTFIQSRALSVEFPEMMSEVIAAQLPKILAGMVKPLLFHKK
Thyrotropin receptor (Homo sapiens), sequence (P16473 whole entry, looked up): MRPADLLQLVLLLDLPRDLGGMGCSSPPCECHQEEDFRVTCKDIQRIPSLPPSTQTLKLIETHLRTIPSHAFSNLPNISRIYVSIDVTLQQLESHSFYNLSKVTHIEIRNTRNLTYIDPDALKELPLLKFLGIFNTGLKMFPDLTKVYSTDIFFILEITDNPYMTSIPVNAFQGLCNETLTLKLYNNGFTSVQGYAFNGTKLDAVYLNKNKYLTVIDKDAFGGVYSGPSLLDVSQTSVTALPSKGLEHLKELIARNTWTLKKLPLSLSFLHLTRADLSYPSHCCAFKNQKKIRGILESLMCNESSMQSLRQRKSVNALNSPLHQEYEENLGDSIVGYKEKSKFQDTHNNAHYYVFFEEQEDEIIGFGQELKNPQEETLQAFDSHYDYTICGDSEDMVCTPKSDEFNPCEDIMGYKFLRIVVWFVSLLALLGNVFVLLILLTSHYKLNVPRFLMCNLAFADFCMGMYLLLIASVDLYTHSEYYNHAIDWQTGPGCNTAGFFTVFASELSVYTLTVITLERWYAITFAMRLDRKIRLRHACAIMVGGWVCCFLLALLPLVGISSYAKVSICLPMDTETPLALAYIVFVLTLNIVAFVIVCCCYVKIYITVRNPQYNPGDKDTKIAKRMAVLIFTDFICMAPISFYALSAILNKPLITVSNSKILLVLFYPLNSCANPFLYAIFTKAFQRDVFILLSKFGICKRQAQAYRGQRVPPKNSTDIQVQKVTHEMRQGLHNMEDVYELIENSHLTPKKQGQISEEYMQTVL

For `NC(=O)c1ccccc1Cl`, the Potency result in [1], in [2], in assay [3], in [5], in assay [6] and in assay [7] was “inactive” each time. For the same compound, the Potency result in assay [8], in assay [9], in assay [11], in assay [12], in [13] and in [14] was “inactive” in each case. The result in assay [4] and in assay [10] was inactive.
As for `O=C1C=CC(=O)N1c1cccc(N2C(=O)C=CC2=O)c1`, the Potency in assay [1] is 68.6 µM (active); in assay [16], 21.7 µM (active); in assay [8], 54.9 µM (active); in [11], 61.1 µM (active); in assay [18] it was 5.45 µM (active); in assay [14], 61.1 µM (active). Moreover, the Potency entry in assay [2], in assay [15], in assay [17], in assay [12], in assay [13] and in [19] was “inactive” each time. Also, the call in [10] was inactive.
In the case of `CC1=C(/C=C/C(C)=C/C=C/C(C)=C\C(=O)O)C(C)(C)CCC1`, the Potency entry in assay [1], in assay [2], in assay [3], in assay [5], in assay [7] and in [8] was “inactive” throughout. The Potency result in assay [9], in assay [11], in [12] and in assay [14] was “inactive” each time. Moreover, the outcome in assay [4] and in assay [10] was inactive.
In the case of `Oc1cccc2c(O)cccc12`, the values for the Potency in [1] and in [5] were 61.1 µM (active) and 48.6 µM (active), respectively. Moreover, the Potency entry in [2], in assay [3], in assay [6], in [7], in assay [8] and in [9] was “inactive” each time. The Potency entry in [20], in assay [17], in assay [12], in assay [13] and in [14] was “inactive” throughout. For the same compound, the result in [4] and in assay [10] was inactive.
`Cc1cccc2c1ccc1ccccc12`: the Potency entry in [1], in assay [2], in [3], in assay [6], in [7] and in [8] was “inactive” in each case. In addition, the Potency entry in [9], in [20], in [11], in assay [12], in assay [13] and in assay [14] was “inactive” each time. The Potency result in assay [19] was “inactive”. The outcome in assay [4] and in assay [10] was inactive.
Take `CCOC(=O)[C@H](C)O`: the Potency result in [1], in assay [2], in assay [3], in assay [5], in assay [6] and in [7] was “inactive” in each case. Besides, the Potency entry in assay [8], in assay [9], in assay [11], in assay [12], in [18] and in [13] was “inactive” throughout. Also, the Potency result in assay [14] and in assay [19] was “inactive” in each case. In addition, the outcome in assay [4] and in [10] was inactive.
Regarding `CN(C[C@@H](CC[N+]12CCC(C3CCCCC3)(CC1)CC2)c1ccc(Cl)c(Cl)c1)C(=O)c1cc(C(F)(F)F)cc(C(F)(F)F)c1`, the Potency in [1] was 17.2 µM (active); in assay [6] it was 27.3 µM (active); in assay [7], 13.7 µM (active). Also, the Potency result in assay [2], in [15], in assay [16], in assay [8], in assay [20] and in assay [17] was “inactive” in each case. Moreover, the Potency result in assay [12], in assay [13] and in assay [19] was “inactive” in each case.
With `CC(=O)CC(N)=O`, the Potency entry in [1], in [2], in assay [3], in [5], in [6] and in assay [8] was “inactive” in each case. For the same compound, the Potency entry in [9], in [20], in assay [17], in assay [11], in [12] and in [18] was “inactive” each time. In addition, the Potency entry in [13] and in assay [14] was “inactive” in each case. The call in assay [4] and in assay [10] was inactive.
